Measured values reported in PubChem BioAssay (NCATS).
Records with an inconclusive call do not appear. Active and inactive are the calls of the source. Calls come from the whole dose curve; as a rule, active = well fitted curve in the direction sought with a large enough effect; inconclusive = small, poorly fitted or top-dose-only effect, or another doubt; inactive = no such curve, though single readings can be large; an effect the other way counts as inactive or inconclusive.

Assays:
[1] = biological target: Aldehyde dehydrogenase, mitochondrial (Homo sapiens) (UniProt P05091); assay: qHTS for Inhibitors of the Aldehyde Dehydrogenase Family (ALDH2) Primary screen (AID 2061308); note: nearly all actives have a fitted effect of over 55% in size
[2] = biological target: Retinaldehyde dehydrogenase 3 (Homo sapiens) (UniProt P47895); assay: qHTS for Inhibitors of the Aldehyde Dehydrogenase Family (ALDH1A3) Primary screen (AID 2061315)
[3] = BET inhibitor-based combinations targeting novel dependencies in MECOM-rearranged (r) AML: OCI-AML3 cell line (AID 2202232); conditions: Potency: OCI-AML3 viability; note: nearly all actives have a fitted effect of over 35% in size; note: potency is the fitted concentration of half-maximal effect
How it was run: (§1)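 500 cells/well; 11-pt dose curve; 48 h, standard incubator; CellTiter-Glo luminescence after 15 min RT; DMSO/empty-well normalization; AUC plus Z-AUC (mean-centered within each line).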

[4] = BET inhibitor-based combinations targeting novel dependencies in MECOM-rearranged (r) AML: MV-4-11 cell line (AID 2202233); note: potency is the fitted concentration of half-maximal effect; nearly all actives have a fitted effect of over 45% in size
How it was run: (§2)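 Cells were plated at 500 per well and exposed to each drug across an 11-point dose range for 48 hr at standard incubator conditions. Viability was read by CellTiter-Glo luminescence, and activity was expressed as AUC and per-cell-line Z-transformed AUC.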

[5] = BET inhibitor-based combinations targeting novel dependencies in MECOM-rearranged (r) AML: AML-191 cell line (AID 2202236; note: nearly all actives have a fitted effect of over 35% in size; note: potency is the fitted concentration of half-maximal effect)
How it was run: as §1

[6] = BET inhibitor-based combinations targeting novel dependencies in MECOM-rearranged (r) AML: HNT-34 cell line (AID 2202234); note: potency is the fitted concentration of half-maximal effect; nearly all actives have a fitted effect of over 35% in size
How it was run: as §2

[7] = BET inhibitor-based combinations targeting novel dependencies in MECOM-rearranged (r) AML: UCSD-AML1 cell line (AID 2202235); note: potency is the fitted concentration of half-maximal effect; nearly all actives have a fitted effect of over 40% in size
How it was run: as §2

[8] = BET inhibitor-based combinations targeting novel dependencies in MECOM-rearranged (r) AML: SET-2 cell line (AID 2202231); conditions: SET-2 AML cells viability, CellTiter-Glo luminescence, 48 h; viability: stronger effect = lower value, concentration not given here; note: potency is the fitted concentration of half-maximal effect; nearly all actives have a fitted effect of over 35% in size
How it was run: as §1

[9] = BET inhibitor-based combinations targeting novel dependencies in MECOM-rearranged (r) AML: AML-194 cell line (AID 2202237; note: potency is the fitted concentration of half-maximal effect; nearly all actives have a fitted effect of over 40% in size)
How it was run: as §1

SMILES | Potency [1] | Potency [2] | Potency [3] | Potency [4] | Potency [5] | Potency [6] | Potency [7] | Potency [8] | Potency [9]
C[C@H](CN(C)C)Oc1nc(Nc2cc3cccc(Cl)c3cn2)cnc1C#N | inactive | inactive | 4.68 µM (active) | 1.86 µM (active) |  |  |  |  | 
C[C@@H]1CC(=O)Nc2cccc(-c3cnn(C(C)(C)C)c3)c2N1 | inactive | inactive | 18.6 µM (active) |  | 16.6 µM (active) |  |  |  | 
CCn1c(=O)c(-c2ccc(Cl)cc2Cl)cc2cnc(Nc3ccc(N4CCNCC4)c(F)c3)nc21 | inactive | inactive |  | 0.525 µM (active) |  | 0.105 µM (active) | 0.525 µM (active) |  | 
O=C1NC(=O)/C(=C/c2cccc(C(F)(F)F)c2)S1 | inactive | inactive | inactive |  | inactive |  |  |  | 
COc1cc2nc(-c3ccc(N4CCN(C)CC4)cc3)nc(NCCN3CCOCC3)c2cc1OC | inactive | inactive |  | 2.35 µM (active) | 9.34 µM (active) | 10.5 µM (active) | 4.68 µM (active) | 5.9 µM (active) | 13.2 µM (active)
CCN1CCN(Cc2ccc(NC(=O)Nc3ccc(Oc4cc(NC)ncn4)cc3)cc2C(F)(F)F)CC1 | inactive | inactive |  | 0.0023 µM (active) |  |  |  |  | 
Cc1[nH]c(/C=C2\C(=O)Nc3ccc(F)cc32)c(C)c1C(=O)NC[C@H](O)CN1CCOCC1 | inactive | inactive |  | 0.0742 µM (active) | 4.17 µM (active) | 3.72 µM (active) | 10.5 µM (active) |  | 10.5 µM (active)
C=CC(=O)Nc1ccc2ncnc(Nc3cccc(Br)c3)c2c1 | inactive | inactive | 11.8 µM (active) | 7.42 µM (active) | 8.33 µM (active) | 9.34 µM (active) | 8.33 µM (active) |  | 11.8 µM (active)
